Screening data deposited in PubChem by National Center for Advancing Translational Sciences (NCATS).
Pf growth 48h: P. falciparum growth inhibition at 48 hours (one generation); P. falciparum luciferase growth in erythrocytes, 48 h; Potency, µM (series often up to 28.7 µM), for the others: at the highest dose activity change, negative = inhibition, actives largely listed as inhibitors; actives 5.9% (n = 310,000); AID 504832; also: potency is read from the fitted curve at half-maximal effect; % is scaled to controls: 0 for no effect and ±100 for the full control effect
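Read-out is firefly luciferase luminescence from an integrated reporter in P. falciparum, so falling signal marks reduced parasite growth. Infected erythrocytes were at 2% hematocrit and 0.1% parasitemia (final) in Albumax-supplemented RPMI 1640.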
Shiga inhibitor: inhibitors of Shiga toxin in Vero cells. Vero cells, Shiga toxin protein synthesis inhibition reporter. inhibition, % at 38.7 µM. actives 9.2% (n = 290,000); in the data active = inhibition mostly above about 28%, no sharp cut-off; inactive = mostly below about 43%; also: 0% is about no effect
Pf growth 96h: inhibits malaria parasite growth, 96 h | Potency, µM (doses to about 28.7 µM), for inactives: at the top dose activity change, negative = inhibition, actives largely listed as inhibitors | P. falciparum luciferase reporter growth, 96 h | actives 6.9% (n = 320,000) | AID 504834; also: potency is read from the fitted curve at half-maximal effect; % is scaled to controls: 0 for no effect and ±100 for the full control effect
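96 h incubation, 37 C, 5% CO2, of luciferase-reporter P. falciparum-infected RBCs (2% hematocrit, 0.05% parasitemia final) with test compounds; endpoint luminescence.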
CHX counter: affects cycloheximide protein synthesis inhibition readout, counter-screen; actives 12% (n = 300,000); max response, %; cell reporter, cycloheximide protein synthesis inhibition counterscreen; in the data active = max response mostly above about 13%, no sharp cut-off; inactive = mostly below about 14%; also: read at 38.3 µM for the half of the compounds with a filed dose; 0% is about no effect
Starred values were filed as active, the others as inactive; i = inactive; ? = inconclusive; nt = not tested or not shown; [ ] = remark or other dose. An excerpt weighted towards active compounds, which were near 21% of everything screened. Unless noted, calls follow the shape of the dose curve; as a rule, active = well fitted inhibition curve with a large enough effect; inconclusive = small, poorly fitted or top-dose-only effect, or another doubt; inactive = no such curve, though single readings can be large or run the other way.

SMILES	Pf growth 48h	Shiga inhibitor	Pf growth 96h	CHX counter
COC(=O)C1=C(CSc2nc3c(cc2C#N)CN(C)CC3)OC(N)=C(C#N)C1c1ccc(F)cc1 (stereo not drawn)	9.28µM*	14.1	?	0.5
O=C(c1cc(COc2c(F)cccc2F)on1)N1CCCCCC1	68.0%	81.1*	91.6%	61.2*
CC(C)CC(NC(=O)C(CO)NC(=O)C1CCC(=O)N1)C(N)=O (stereo not drawn)	0.8%	28.3	10.4µM*	6.1
Cc1ccc(NC(=O)c2ccco2)cc1C	226.4%	83.9*	13.1%	37.1*
COc1ccc(OCC(=O)O/N=C(\N)c2ccc(OC)cc2)cc1	52.2%	24.9	51.0%	8.0
COc1cc(OC)c(NC(=O)CN(C)S(=O)(=O)c2ccc(-c3ccc(=O)[nH]n3)s2)cc1Cl	2.33µM*	11.6	7.6%	0.7
CN1CCc2nc(SCC(=O)OC(C)(C)C)c(C#N)cc2C1	54.0%	79.5*	-33.1%	35.5*
CCOc1ccc(S(=O)(=O)NC(C)C(=O)NCc2ccc3c(c2)OCO3)cc1 (stereo not drawn)	9.7%	-8.4	-4.0%	-3.5
CCc1nc2c(c(=O)c3ccccc3n2C)c(=O)n1-c1ccc(F)cc1	27.9%	11.1	?	3.2
O=C(N/N=C/c1ccccc1)c1ccc(NC(=O)c2ccc(F)cc2)cc1	?	57.7*	-13.7%	48.5*
O=C(CSc1ccc(Br)cc1)NCC(c1ccco1)N1CCCCC1 (stereo not drawn)	-12.3%	nt	?	nt
O=C(CSc1nnc(C2CC2)n1C1CC1)c1cc(F)ccc1F	?	nt	-3.0%	nt
NCc1ccccc1Sc1ccccc1CO	-18.6%	nt	-27.0%	nt
O=C1N=C(N2CCCCC2)S/C1=C\c1ccc(Cl)cc1	?	nt	?	1.6
O=C(NCCCN1CCCC1=O)c1c(O)nc2ccccn2c1=O	14.0%	-4.3	0.2%	-0.7
FC(F)(F)c1ccc2c(c1)NCC1CCCN21 (stereo not drawn)	224.5%	40.0	108.3%	17.2*
O=C(/C=C\c1ccco1)Nc1nc(-c2ccccc2)cs1	58.0%	77.8*	-14.7%	71.5*
C=CCNC(=O)/C(C#N)=C/c1c(N2CCN(c3ccccc3)CC2)nc2c(C)cccn2c1=O	?	-8.7	?	-1.7
Cc1ccc(C(=O)OCC(=O)N2C(C)CCCC2C)cc1S(=O)(=O)N1CCOCC1 (stereo not drawn)	-14.2%	nt	-2.4%	nt
O=C(N/N=C/c1c(O)n(Cc2ccco2)c(=O)[nH]c1=O)c1ccccc1O	1.8%	72.7*	11.1%	21.7*
Cc1ccc(NCc2ccco2)cc1C	17.5%	70.1*	?	27.3*
O=C(Cc1ccccc1)NNC(=O)Nc1ccccc1	6.6%	39.7	21.5%	-3.4
COc1ccccc1OCC(=O)N1CCN(C(=O)c2ccco2)CC1	15.3%	14.3	?	15.8
CCOC(=O)c1cc(C(=O)OCC)c2cccc(C)n2c1=O	9.1%	-17.3	-1.3%[5.75 µM]	-2.9
CCCOc1ccccc1/C=C1\SC(N2CCCCC2)=NC1=O	?	nt	?	9.4
SMILES	Pf growth 48h	Shiga inhibitor	Pf growth 96h	CHX counter
O=C(Cc1ccccc1)Nc1ccc(C(=O)Nc2ccc(O)cc2)cc1	44.0%	-7.6	23.4%	-4.2
CCOC(=O)c1sc(NC(=O)c2ccco2)nc1-c1ccccc1	-2.7%	18.0	12.0%	-2.5
COCCNC(=O)CN(C)S(=O)(=O)c1ccc(Br)cc1	-0.3%	-9.1	?	-4.6
Cc1ccc(CCNC(=O)CC2Oc3ccc(C)cc3NC2=O)cc1 (stereo not drawn)	6.9%	-15.7	-22.5%	-3.3
CCN(CC(=O)N1CCCC1)S(=O)(=O)c1ccc(OC)cc1	6.3%	-0.7	-24.5%	-2.1
COc1ccc2c(c1OC)C(=O)N(c1ccccn1)C2	182.6%	139.0*	126.6%	51.7*
O=C(c1ccc(OC2CCN(CCc3ccccc3)CC2)cc1)N1CCC(CO)CC1	-27.8%	-10.3	?	-3.8
Cc1cccn2c(=O)c3cc(C(=O)NCC4CCCO4)c(=N)n(C4CCCCC4)c3nc12 (stereo not drawn)	?	-12.0	1.31µM*	-4.5
CN(CCc1ccccn1)C(=O)CCC1CCCN(C(=O)c2ccsc2)C1 (stereo not drawn)	42.6%	3.2	10.4µM*	0.7
CCN1/C(=C2\SC(=S)N(Cc3ccccc3)C2=O)Sc2ccccc21	-3.5%	-16.6	48.6%	-7.2
CCn1cc(/C=C(\NC(=O)c2ccccc2)C(=O)NCCCN2CCOCC2)c2ccccc21	-9.4%	-4.5	40.9%	-2.6
CN1CCN(c2ccc(NC(=O)COc3ccccc3)cc2Cl)CC1	31.6%	82.6*	-3.4%	44.0*
CCOC(=O)N1CCC(Nc2c(Nc3cccc(CC)c3)c(=O)c2=O)CC1	10.4µM*	-20.0	?	3.8
COc1ccc(CCn2c(=N)c(C(=O)NCC3CCCO3)cc3c(=O)n4cccc(C)c4nc32)cc1 (stereo not drawn)	?	-5.0	?	-2.6
Cc1ccc2c(c1)COc1c3ccc(C(=O)NCC4CC4)cc3nn1-2	27.5%	53.9*	29.7%	30.4*
COc1cccc(CNC(=O)C(C)n2ccc3cc(S(=O)(=O)N4CCCCCC4)ccc32)c1 (stereo not drawn)	7.38µM*	-11.6	?	3.7
CC(=O)c1cccc(OCC(=O)N(Cc2ccco2)c2c(N)n(Cc3ccccc3)c(=O)[nH]c2=O)c1	?	nt	3.1%	nt
O=C(Oc1ccc2ccccc2c1Br)N1CCCCCC1	0.7%	116.9*	i	35.6*
Cn1c(=O)oc2cc(S(=O)(=O)CCC(=O)N3CCN(c4ccccc4)CC3)ccc21	?	30.3	9.28µM*	2.0
Cc1ccc(-c2nc3ccccn3c2NC(=O)c2ccco2)cc1	-8.1%	9.4	?	-2.7
O=c1[nH]c(=S)n(C2CC2)c(O)c1/C=N/Nc1ccccc1	-3.5%	64.7*	22.9%	24.1*
COc1cccc(CNC(=O)c2cc(S(=O)(=O)N3CCCC3)cn2C)c1	13.1µM*	-5.9	11.7µM*	-1.5
Cc1ccc(OCc2ccc(C(=O)Nc3nc4ccccc4n3C)o2)c([N+](=O)[O-])c1	11.6%	-17.6	21.1%	-0.6
CCN(CC)C(=O)Oc1ccc2ccccc2c1Br	188.0%	75.7*	-12.6%	25.4*
COc1ccc(C(=O)O/N=C(\C)c2nccs2)cc1	28.7%	30.1	-68.4%	26.4*
SMILES	Pf growth 48h	Shiga inhibitor	Pf growth 96h	CHX counter
CC1CCCCC12NC(=O)N(CC(=O)OCC(=O)NC(=O)c1ccccc1)C2=O (stereo not drawn)	10.4%	nt	20.1%	nt
C=CCn1c(=O)c(CCC(=O)Nc2ccc(N3CCOCC3)cc2)nc2cc(C(F)(F)F)ccc21	?	-10.7	?	7.6
Cc1ccc(C)c(NS(=O)(=O)c2ccc(NC(=O)c3ccco3)cc2)c1	10.4µM*	13.3	11.7µM*	-2.0
Nc1cccnc1Sc1cccc(Cl)c1	23.9%	29.2	-7.2%	8.4
Cc1ccc2oc(=O)n(CCOc3ccccc3C)c2c1	2.62µM*	-5.8	8.6%	-0.5
CSC(=NNC(=O)c1ccc(O)cc1)SC	nt	41.6*	-29.7%	19.6
COc1ccccc1-c1ccc(/C=C2\C=CC(=O)O2)o1	6.6%	92.5*	0.0%	44.9*
Cc1cc(Cl)ccc1OCC(=O)Nc1ccncc1	0.3%	nt	?	27.0*
Cc1cccc(NC(=O)c2cc(-c3cc(C)ccc3O)n[nH]2)c1	?	108.4*	?	39.6*
COCCCNC(=O)/C(C#N)=C/c1c(N2CCN(c3cccc(Cl)c3)CC2)nc2c(C)cccn2c1=O	?	-7.4	?	-1.4
COc1ccc(CNC(=O)c2cc3c(=O)n4cccc(C)c4nc3n(CC3CCCO3)c2=N)cc1 (stereo not drawn)	?	-8.0	5.22µM*	-1.9
